Out of some 63,000 compounds screened, about 1,100 (1.7%) were called active. This is one part of a sample in which actives are shown more often than they occur. Measured potencies and affinities stand elsewhere. Unmarked numbers belong to inactive results.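 The calls were made as follows: active = compounds whose percent cytotoxicity in the single-dose primary screen, scaled between solvent and toxic-drug controls, exceeds 50; inactive = the rest.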

The nature of the assay: cytotoxicity in KRAS-transformed pancreatic duct cells, primary screen, cell-based, fluorescence, HTS (AID 431).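 Also: 0% = DMSO solvent wells and 100% = doxorubicin-treated wells.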 As to conditions: HPDE-C7K KRASV12 cells, Alamar Blue viability, 48 h; at 10 µM; active compounds read high. (Resazurin is reduced to fluorescent resorufin, in cell work by metabolically active cells.)
For `Clc1ccc(-c2noc(CN3CCCC3)n2)cc1`, the cytotoxicity is -4.3%.
Next, `Cc1cc(C)cc(-n2nnc(C(=O)NCc3ccc(Cl)cc3)c2N)c1`: 5.6%; `COc1ccc(-c2oc3ncnc(NCCN4CCOCC4)c3c2-c2ccc(OC)cc2)cc1`: 4%; `Cc1cc(C)c2c(=O)n(CC(=O)NCCCN3CCOCC3)sc2n1`: 20.5%.
Next, `COc1ccc2[nH]c(=O)c(CN(C(=O)COc3ccccc3)C(C)C)cc2c1`: -31.9%; `O=C(O)C1CCN(c2nc(-c3ccccc3)nc3c2oc2ccccc23)CC1`: 27.2%; `CC1Cc2nc(SCC(=O)NCc3ccco3)n(-c3ccccc3)c(=O)c2S1` (centres undefined): 3.1%.
Next, `CNc1oc(Cc2cccc3ccccc23)nc1C#N`: 14.7%; `CCN(CC)CCCN1C(=O)C(=O)/C(=C(/O)c2ccc3c(c2)OCCO3)C1c1ccco1` (centres undefined): 5.8%; `Cc1sc2nc3c4ccccc4c(NCc4ccco4)nn3c(=O)c2c1C`: 66% (active).
For `COCCCNC(=O)CS(=O)(=O)Cc1nc(-c2ccccc2C)oc1C`, the cytotoxicity was -5.9%.
Next, `CCn1c2ccccc2c2nnc(SCC(=O)NC(CC(C)C)C(=O)OC)nc21` (centres undefined): 2.3%; `CC(C)c1nc2sc3c(SCC(=O)NCc4ccco4)ncnc3c2c2c1CCC2`: 7.4%.
Next, `COc1ccc(N2CCN(CC(=O)Nc3nc4c(s3)CC(C)CC4)CC2)cc1` (centres undefined): 32.4%; `Cc1ccc(-c2nc3cc(C)ccc3o2)cc1`: 8.8%; `CC(=O)N1CCc2cc(S(=O)(=O)NC(CC(C)C)C(=O)Nc3ccc4c(c3)OCCO4)ccc21` (centres undefined): 7.7%.
For `Cc1ccc(CCNC(=O)c2nnn(-c3cc(C)cc(C)c3)c2N)cc1`, the cytotoxicity is 8.1%.
`Cn1c(Sc2nc3ccccc3n2C)nc2ccccc21`: the cytotoxicity is 21.7%.
With `COc1ccc(CC(=O)N2CCN(C(=O)Cc3ccc(OC)cc3)CC2)cc1`, the cytotoxicity is -6.3%.
With `CCn1c(CN2CCCCCC2=O)nnc1SCc1cnc(-c2ccccc2)s1`, the cytotoxicity is -1.7%.
`O=C(c1ccccc1)c1ccncc1`: the cytotoxicity was 56.1% (active).
Then `Cc1ccc(-n2nc(C)c3c(-c4cccs4)c(C#N)c(N)nc32)cc1`, with 4%; and `O=C(O)C1CCCCC1C(=O)Nc1ccc(Cl)cc1Cl` (centres undefined), with -0.5%.
As to `CCOC(=O)N1CCN(C(=O)C2COc3ccccc3O2)CC1` (centres undefined), the cytotoxicity was 11.8%.
`C=CCN1C(=O)C2C(C(=O)NC)C3C=CC2(O3)C1C(=O)NCc1ccc(OC)cc1` (centres undefined): the cytotoxicity is 4.1%.
In the case of `CCc1nnc(NC(=O)CSc2nnc(Cc3ccccc3)n2-c2ccccc2)s1`, the cytotoxicity was -4.7%.
Then `O=C(Nc1ccc(OC(=O)c2ccco2)cc1)c1ccco1`, with -0.1%; and `Cc1ccc2c(c1)[nH]c1c(N3CCN(Cc4ccccc4)CC3)ncnc12`, with 107% (active); and `CCN1C(=O)C2C(c3ccc(O)c(OC)c3)NC(C)(C(=O)OC)C2C1=O` (centres undefined), with 9.8%.
Regarding `Cc1cc2n(n1)C(c1ccccc1)Nc1ccccc1-2` (centres undefined), the cytotoxicity is 15.3%.
Turning to `COc1cc(NS(=O)(=O)c2ccc(NC(=O)C3CCCO3)cc2)nc(OC)n1` (centres undefined), the cytotoxicity was -15.8%.
Next, `COc1cccc(-c2nnn(CC(=O)NC3CCCC3)n2)c1OC`: 3.1%.
Then `CCc1nc(N2CCN(C(=O)c3ccccc3)CC2)c(C#N)c2c1COC(C)(C)C2`, with 5.9%.
Turning to `Cc1[nH]c(=S)[nH]c(=O)c1Cc1ccccc1`, the cytotoxicity is -7.5%.
Then `Cc1nc(N2CCCC2)c2nnn(Cc3ccccc3Cl)c2n1`, with -7.7%; and `O=C(O)c1ccc(CS(=O)(=O)c2cccc(C(F)(F)F)c2)o1`, with 0.8%; and `Cc1cc(C)c(C#N)c(N2CCCC(C(N)=O)C2)n1` (centres undefined), with -4.9%.
Then `CCCn1c(N)c(C(=O)CSc2nnc(-c3ccco3)n2Cc2ccccc2)c(=O)[nH]c1=O`, with -9.1%; and `O=C(NCCCN1CCN(CCCNC(=O)c2ccccc2F)CC1)c1ccccc1F`, with -23.8%; and `CCN1CCN(c2ncnc3c2cnn3-c2ccc(C)cc2C)CC1`, with 11.6%.
Regarding `N#Cc1ccsc1NC(=O)CSc1ncn[nH]1`, the cytotoxicity was -18.4%.
Then `c1ccc(Cn2nnnc2CN2CCCC2)cc1`, with -11%; and `O=C(COc1ccccc1)NCCSc1ccccc1`, with 0%.
Next, `COc1cccc(N(CC(=O)Nc2ccccc2C)S(C)(=O)=O)c1`: 14.1%; `CC(C)C(=O)NC(c1ccco1)c1ccc2cccnc2c1O` (centres undefined): -36.3%; `CCCCCc1c(C)nc(NCc2ccccc2)[nH]c1=O`: 2.9%.
Next, `Fc1cccc(Cl)c1CSc1nnnn1-c1ccc2c(c1)OCO2`: 51.7% (active).
As to `Cc1csc(NC(=O)C(Cc2ccccc2)n2cccc2)n1` (centres undefined), the cytotoxicity is 15%.
Next, `O=C(NCCc1ccccc1)C1CCCN(S(=O)(=O)c2cccnc2)C1` (centres undefined): -7.8%; `Cc1oc(-c2cccc(Cl)c2)nc1CN1CCC(C(=O)N2CCN(c3ccccn3)CC2)CC1`: 6.5%.
Then `O=c1[nH]cnc2scc(-c3ccc(F)cc3)c12`, with 7.7%.
Next, `Cc1cc2c(N=O)c(NO)ccc2[nH]1`: 79.2% (active).
As to `COc1cc2c(=O)n(-c3ccc(C)cc3)c(=O)n(CC(=O)c3ccc4c(c3)OCO4)c2cc1OC`, the cytotoxicity was 2.3%.
Then `O=C(Cc1ccc2c(c1)OCCO2)c1c(O)cc(O)cc1O`, with 62.7% (active); and `CCOC(=O)c1[nH]c(C)c(C(=O)OCC)c1C`, with -10%.
Next, `CCCOC(=O)Nc1nc2ccccc2o1`: -0.4%; `COc1ccc(OC)c(C2C=C(c3ccc(C)c(C)c3)Nc3nnnn32)c1` (centres undefined): 6%; `Cc1cc(=O)c2cc(Cl)ccc2[nH]1`: -4.6%.
Regarding `CCCc1c(C(=O)OCC)[nH]c2c1C(=O)CCC2`, the cytotoxicity is 10%.
`Cc1cc(Nc2ccc(Br)cc2F)n2nc(C)nc2n1`: the cytotoxicity is 3.9%.
Turning to `COc1ccc(OCCC(=O)Nc2cc(C)on2)cc1`, the cytotoxicity was 1.4%.
Next, `CCS(=O)(=O)c1nnnn1-c1ccccc1S(C)(=O)=O`: 36.8%.
On to `Cn1c(C(=O)OCC(=O)NCc2cccs2)cc2sccc21`, for which the cytotoxicity is -3.4%.
Next, `Clc1ccc(Cn2ncc3c(NCc4ccco4)ncnc32)c(Cl)c1`: 60.9% (active); `Oc1ccc2ccccc2c1C=NC12CN3CCN(CN(C3)C1)C2`: 0.4%.
Then `Cc1ccc(CNc2ccc3c(c2)OCO3)cc1`, with 28.9%; and `CC(C)Sc1ncnc2c1oc1ccccc12`, with -7.4%; and `C=CCn1c(COc2ccccc2)nnc1SCC(=O)C(C)(C)C`, with 8.4%.
As to `CSCSC1=C(C#N)C(c2ccc(Cl)cc2)C(C(C)=O)=C(C)N1` (centres undefined), the cytotoxicity was -8.2%.
Then `COC(=O)Nc1ccc(Oc2ccccc2)cc1`, with -4.1%.
Next, `c1ccc(-c2cc(-c3nc(-c4cccnc4)no3)c3ccccc3n2)cc1`: -19.7%.
Then `O=C(CCN1CCCC1)Nc1cccc(Br)c1`, with 3.2%; and `COc1ccc(C2=NOC(C(=O)NCCCN3CCOCC3)C2)cc1` (centres undefined), with 1.1%.
In the case of `Cc1c(NC(=O)c2ccc(=O)oc2)c(=O)n(-c2ccccc2)n1C`, the cytotoxicity was -10.4%.
Then `Cn1nnnc1Sc1ncnc2scc(-c3ccccc3)c12`, with 11.1%; and `Cc1cc2nc(NC3=NCN(Cc4cccnc4)CN3)nc(C)c2cc1C`, with 53.3% (active); and `COC(=O)c1ccc(C)c(NS(=O)(=O)c2ccc(NC(C)=O)cc2)c1`, with 4.5%.
With `COc1cccc(-c2cc(C(=O)N3CCN(C(c4ccccc4)c4ccccc4)CC3)no2)c1`, the cytotoxicity was -8.3%.
Then `Cc1cc2nc(C(F)(F)F)[nH]c(=O)n2n1`, with 2.8%.
Then `O=C(NCc1ccc2c(c1)OCO2)c1ccc(-c2ccc(Cl)cc2)o1`, with 61.3% (active); and `CCOC(=O)C1CCN(C(=O)c2oc3ccc(S(=O)(=O)N4CC(C)CC(C)C4)cc3c2C)CC1` (centres undefined), with 5.5%; and `COc1c(C)cc(Br)cc1C(=O)Nc1ccc(N2CCN(S(C)(=O)=O)CC2)cc1`, with 1.2%.
As for `Cc1ccc(Nc2nc(CSc3nnnn3-c3ccccc3)cs2)cc1`, the cytotoxicity was 39.8%.
Take `Cc1sc2nc(SCC(=O)NCc3ccco3)n(-c3ccccc3)c(=O)c2c1C`: the cytotoxicity is 7.2%.
For `c1ccc(CN2CCN(c3ncnc4c3[nH]c3ccccc34)CC2)cc1`, the cytotoxicity was 119% (active).
As for `Clc1ccc(-c2nnc(-c3ccccc3Cl)o2)cc1`, the cytotoxicity is 13.7%.
Turning to `COC(=O)C1=C(C)n2cnnc2NC1c1ccc(Cl)cc1` (centres undefined), the cytotoxicity is 6.1%.
For `CCc1nc2oc3cc(OC)ccc3c(=O)c2c(=O)n1Cc1ccco1`, the cytotoxicity is -11.3%.
Consider `Cc1nc(N)c(C#N)c(-c2ccccc2)c1C`, for which the cytotoxicity is 18.7%.
Then `COc1ccc(NC(=O)CN(c2ccccc2)S(=O)(=O)N(C)C)cc1OC`, with -4.2%; and `CC(C)Sc1nc(NCc2ccco2)c2c3c(sc2n1)COC(C)(C)C3`, with 68.5% (active); and `Clc1ccccc1CSc1ncccn1`, with -6%.
Next, `CCOc1ccc(N2CC(C(=O)Nc3ccc(F)cc3F)CC2=O)cc1` (centres undefined): -19.6%; `COc1ccc(-c2nc3cc(NC(=O)c4ccc5c(c4)OCO5)ccc3o2)cc1`: -6.9%.
As for `O=C1CNC(=O)/C1=C\N1CCCCC1`, the cytotoxicity is -3.5%.
Then `CCc1[nH]nc2c1C(c1cccnc1)C(C#N)=C(N)O2` (centres undefined), with 5.8%.
As to `O=C(Cn1c(=O)sc2ccccc21)Nc1ccccc1C(=O)O`, the cytotoxicity is 18.1%.
Next, `CCCOCCOC(=O)c1[nH]c2c(c1C)C(=O)CC(c1cc(OC)ccc1OC)C2` (centres undefined): 53.5% (active); `CCCCn1nc(NC(=O)c2cccs2)c2cc3cc(OC)ccc3nc21`: 23.2%.

These data come from PubChem BioAssay AID431 (Sanford-Burnham Center for Chemical Genomics, 2006).
